Data as given in PubChem BioAssay (NCATS).
Results filed as inconclusive are left out. Values without a mark were called inactive.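 How the source made its calls: active means compounds whose dose-response curve shows a full or clear partial loss of cell viability, called from curve shape rather than a numeric limit; inconclusive means weak partial curves or an effect only at the top dose; inactive means no dose-dependent loss of viability.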

assay: Cell Viability - Hek293 (AID 427); conditions: qHTS;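 further: cells exposed to compound for 40 hours at 37 °C before reading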
Description: NIH Chemical Genomics Center [NCGC]
NIH Molecular Libraries Screening Centers Network [MLSCN]
National Institutes of Environmental Health Sciences [NIEHS]
National Toxicology Program [NTP]
We have developed a 1536-well cell-based assay for quantitative high throughput screening (qHTS) against a number of cell lines to determine in vitro cytotoxicity of small molecules. This particular assay uses the Hek 293 cell line which is derived from human embryonic kidney cells (transformed with adenovirus).
NCGC Assay Protocol Summary:
The CellTiter-Glo luminescent cell viability assay (Promega) is a homogeneous method to measure the number of viable cells in culture. The end point readout of this assay is based on quantitation of intracellular ATP, an indicator of metabolic activity, using the luciferase reaction. Luciferase catalyzes the oxidation of beetle Luciferin to oxyluciferin and light in the presence of ATP. The luminescent signal is proportional to amount of ATP present.
Using the CellTiter-Glo luminescent cell viability assay, the amount of cellular ATP was measured in the Hek293 cell line with complete culture medium following compound treatment for 40 hours. The assay was performed in opaque white Kalypsys 1536-well plates. In the screen, tamoxifen and doxorubicin were used as positive controls. Library compounds were measured for their ability to cause acute toxicity in the cell line, as reflected by a decrease in intracellular ATP levels, in a concentration-dependent manner. Data were normalized to the controls for basal activity (DMSO only) and 100% inhibition (100 uM tamoxifen). AC50 values were determined from concentration-response data modeled with the standard Hill equation.
qHTS protocol fo CellTiter Glo Hek 293 cellular assay
[Step] [Parameter] [Value] [Description]
2. Time; 5 hr; 37 °C incubation
4. Controls; 23 nL; Tamoxifen 0.34 uM to 100 uM & Doxorubicin 0.02 nM to 100 uM
5. Time; 40 hr; 37 °C incubation
6. Reagent; 5 uL; CellTiter Glo reagent
7. Time; 20 min; Room Temperature
8. Detection; Luminescence; Viewlux plate reader
Keywords: cell viability, cytotoxicity, Hek293 cell line, luminescence, NTPHTS, NTPHTS_NCGC, NIEHS, EPA, DSSTox, MLSMR, MLSCN, NIH Roadmap, qHTS, NCGC
Potency means the concentration at half of the fitted maximal effect.

| Structure (SMILES) | Potency [µM] |
| --- | --- |
| CCOCCO | > 92 |
| CCCCC(CC)C(=O)O (stereo not given) | > 92 |
| COc1cccc2sc(N)nc12 | > 92 |
| CC(C)(O)C(=O)O | > 92 |
| Cc1nc2ccc(Cl)cc2[nH]1 | > 92 |
| C=Cc1ccccn1 | > 92 |
| Cc1c(N)cccc1N | > 92 |
| O=C(O)c1cccc(Cl)c1Cl | > 92 |
| C=C(C)C(N)=O | > 92 |
| COC(=O)CS | > 92 |
| C=C(C)C(=O)OCCCCCCCCCC | > 92 |
| Cc1cc([N+](=O)[O-])ccc1N | > 92 |
| Cc1cc(C)c(N)cc1C | > 92 |
| COc1cccc(N)c1 | > 92 |
| CC(C)Cc1nccs1 | > 92 |
| CC1CCC2CC1C2(C)C (stereo not given) | > 92 |
| CCOCCOCC | > 92 |
| CC(=O)c1ccccn1 | > 92 |
| O=C1C=CCCC1 | > 92 |
| C=C(C)OC(C)=O | > 92 |

| Structure (SMILES) | Potency [µM] |
| --- | --- |
| O=C(O)c1ccccc1C(=O)O | > 92 |
| O=Cc1ccc(C(=O)O)cc1 | > 92 |
| CC/C=C1/OC(=O)c2ccccc21 | > 92 |
| Nc1ccccc1[N+](=O)[O-] | > 92 |
| Cc1cc(C)cc(O)c1 | > 92 |
| COc1ccc(N)c(OC)c1 | > 92 |
| CSCCC=O | > 92 |
| COc1ccc(N)c(C)c1 | > 92 |
| CCOc1cc(OCC)c(C(C)=O)cc1OCC | > 92 |
| Nc1cccc(S(=O)(=O)O)c1 | > 92 |
| CCCCCCCCN | > 92 |
| NCCCCCCN | > 92 |
| CCCCOCCOCCOCCCC | > 92 |
| Cc1ccc2nc(-c3ccc(N)cc3)sc2c1S(=O)(=O)O | > 92 |
| Cc1cccc(C(=O)O)c1[N+](=O)[O-] | > 92 |
| Nc1nc(-c2ccccc2)cs1 | > 92 |
| O=Cc1c(Cl)cccc1Cl | > 92 |
| O=[N+]([O-])c1cccc(C(F)(F)F)c1 | > 92 |
| O=[N+]([O-])c1ccccc1CCO | > 92 |
| CC(=O)Nc1ccc(C)cc1 | > 92 |
